Bioassay records as filed in PubChem.
In the library only some 7.3% were active in any assay of this set; here they are far more common.
Rab9 promoter act: activates the Rab9 promoter; Huh7 Rab9 promoter-luciferase reporter, luminescence, 24 h; Potency, µM (highest dose often 9.22 µM), for inactives: at the highest dose activation, negative = inhibition, usual class: activators; hit rate 2.8% among 320,000; AID 485297; further: % of control where 0% means no effect; nearly all actives have a fitted effect of over 60% in size
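Promoter activation is measured as luciferase luminescence in Huh7 cells stably transfected with a Rab9 promoter–luciferase construct, following 24 h compound exposure at 37 °C and 10 min reagent incubation at ambient temperature.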
NPC1 prom act: activates the NPC1 promoter; Huh7 NPC1 promoter luciferase reporter, 24 h; Potency, µM (top dose mostly 9.22 µM), inactives show at the highest dose activation, hits mostly activators; hit rate 2.4% among 320,000; AID 485313; further: % of control where 0% means no effect; nearly all actives have a fitted effect of over 60% in size
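Huh7 cells stably carrying NPC1 promoter–luciferase, plated in Opti-MEM with 10% FBS for 2 h, were exposed to compound in DMSO for 24 h at 37 °C; luciferase reagent was added for 10 min and luminescence read.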
uPA surface inh: cell surface uPA generation inhibition; Potency, µM (top dose mostly 38.3 µM), for the others: at the highest dose activity change, negative = inhibition, most hits filed as inhibitors; hit rate 0.31% among 330,000; cell surface uPA generation assay, qHTS; active means well fitted inhibition curve with a large enough effect; inconclusive means small, poorly fitted or top-dose-only effect; inactive means no such curve, though single readings can be large or run the other way; tested in mouse RAW 264.7 cells; further: on the % scale 0 is the no-effect control and ±100 the full control effect; nearly all actives have a fitted effect of over 55% in size
SMN2 splice enh: enhancers of SMN2 splice variant expression; HEK293 SMN2-luciferase splicing reporter, luminescence, 30-36 h; Potency, µM (doses to about 46.1 µM), for inactives: at the top dose activity change, positive = activation, hits mostly activators; hit rate 2.8% among 210,000; AID 1458; further: % of control where 0% means no effect; nearly all actives have a fitted effect of over 55% in size
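HEK293 cells carry an SMN2 […]–luciferase reporter in which exon 7 inclusion puts luciferase in frame. Cells were plated 10-12 h before compound addition, then incubated 30-36 h at 37C. ONE-Glo luminescence was read; sodium butyrate at 4.5 mM final served as control.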
FLuc modulator: inhibits or activates purified firefly luciferase, miR-21 counter-screen; purified FLuc, Km substrates, luminescence inhibition; Potency, µM (titrated, usually from 57.5 µM), for inactives: top-dose activity change, negative = inhibition, most hits filed as inhibitors; hit rate 6.9% among 360,000; AID 588342;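 further: plate controls were vehicle for no effect and reference inhibitor for full effect; nearly all actives have a fitted effect of over 55% in size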
Target sequence (P08659 whole entry, looked up): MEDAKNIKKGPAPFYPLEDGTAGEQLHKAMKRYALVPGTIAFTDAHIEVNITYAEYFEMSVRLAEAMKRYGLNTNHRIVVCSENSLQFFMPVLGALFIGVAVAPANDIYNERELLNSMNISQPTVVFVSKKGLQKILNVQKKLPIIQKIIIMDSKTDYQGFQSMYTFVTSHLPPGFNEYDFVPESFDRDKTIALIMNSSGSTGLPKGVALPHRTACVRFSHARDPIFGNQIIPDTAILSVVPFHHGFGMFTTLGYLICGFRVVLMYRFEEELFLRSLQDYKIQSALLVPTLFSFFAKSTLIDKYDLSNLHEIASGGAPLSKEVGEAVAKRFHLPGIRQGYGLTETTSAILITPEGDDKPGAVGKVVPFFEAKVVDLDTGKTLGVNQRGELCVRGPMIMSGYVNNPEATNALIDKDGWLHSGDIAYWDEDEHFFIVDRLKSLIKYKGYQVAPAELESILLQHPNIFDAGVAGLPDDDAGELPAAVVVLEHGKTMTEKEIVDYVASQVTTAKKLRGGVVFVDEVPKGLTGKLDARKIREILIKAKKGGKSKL
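Purified P. pyralis luciferase (10nM final) with 10uM D-luciferin and 10uM ATP (Km levels) in 50mM Tris acetate pH 7.5, 10mM Mg acetate, 0.01% Tween-20, 0.05% BSA; qHTS 6-point titration, ~60 µM downward; luminescence read.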
ELG1 genotoxic: inducers of genotoxicity in HEK293T ELG1-luciferase cells; HEK293T ELG1-luciferase reporter, luminescence, 16 h; Potency, µM (doses to about 46 µM), inactives show at the top dose activity change, positive = activation, usual class: activators; hit rate 1.3% among 330,000; AID 504466; further: % of control where 0% means no effect; nearly all actives have a fitted effect of over 60% in size
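Step 1: seed 2,000 HEK293T ELG1-luciferase cells per well. Step 2: add compound or DMSO, incubate 16 hr at 37 °C. Step 3: ONE-Glo, 30 min at room temperature, read luminescence.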
The depositor's hits bear a star; ? = inconclusive; nt = not tested or not shown; [ ] = dose if it differs, or a comment. Unless noted, the call rests on the fitted dose curve; in most records, active means well fitted curve in the direction sought with a large enough effect; inconclusive means small, poorly fitted or top-dose-only effect, or another doubt; inactive means no such curve, though single readings can be large; an effect the other way counts as inactive or inconclusive. Potency means the concentration at half of the fitted maximal effect.

SMILES | Rab9 promoter act | NPC1 prom act | uPA surface inh | SMN2 splice enh | FLuc modulator | ELG1 genotoxic
Clc1ccc(-c2cn3nc4c(nc3n2)CCCC4)cc1 | 0.32µM* | 0.2µM* | -8% | 1.8µM* | 0.24µM* | ?
COc1ccc(OCC(=O)Nc2nc(-c3ccc(Br)cc3)ns2)cc1 | nt | nt | nt | nt | 11µM* | nt
Cc1ccc(-n2ncc3c(NCCCN4CCOCC4)ncnc32)cc1Cl | nt | nt | nt | nt | 9.5µM* | nt
CC1=C(C(=O)OCC(Br)(Br)Br)C(c2ccc(Br)cc2)NC(=O)N1CCCC(=O)O (centres undefined) | -3% | -2% | nt | -22% | -15% | 3%
CCOc1ccc(C(=O)Nc2ccc(CN3CCOCC3)cc2)cc1Br | 4% | 1% | -2% | nt | 13µM* | -6%
c1ccc2c(c1)NC1(CCCCCC1)n1c-2nc2ccccc21 | 3.2µM* | ? | -6% | 10µM* | 13µM* | 4µM*
Cc1cc(C(=O)CSc2nc3ccccc3[nH]2)c(C)n1C | 0.45µM* | 0.4µM* | -1% | 3.2µM* | 3.4µM* | ?
O=C1c2ccccc2C(=O)N1CCSC(=S)N1CCOCC1 | ? | ? | 3% | ? | 12µM* | ?
Fc1ccc(-c2ccc3c(c2)C2CC3CCN2Cc2ccc3c(c2)OCO3)cc1 (centres undefined) | nt | nt | 9% | nt | nt | nt
CCOCC(=O)Nc1ccc(-c2cn3c(C)csc3n2)cc1 | nt | nt | nt | nt | 17µM* | nt
Cc1cc(C(=O)Cn2nc(C(=O)O)c3ccccc3c2=O)c(C)n1-c1ccc(OC(F)F)cc1 | 1% | 0% | 0% | -52% | -16% | -11%
CCOC(=O)N1CCN(C(=O)c2cc(COc3c(F)cccc3F)on2)CC1 | 3.2µM* | 2.2µM* | 19% | nt | 8.5µM* | 15µM*
CC(=O)Nc1ccc(S(=O)(=O)NC2(C(F)(F)F)C(=O)Nc3c2c(=O)[nH]c(=O)n3-c2cccc(Cl)c2)cc1 (centres undefined) | nt | nt | nt | -2% | -12% | nt
Cn1c(=O)c2nc(SCC(=O)Nc3cc(Cl)cc(Cl)c3)n(C)c2n(C)c1=O | nt | nt | nt | nt | -4% | nt
OC1CCCN(C(=S)Nc2ccc(SC(F)F)cc2)C1 (centres undefined) | 14% | 14% | 3% | ? | 11µM* | 9%
COc1ccccc1C(=O)CC(=O)c1ccccc1 | 20% | ? | -19% | nt | 13µM* | ?
COc1ccccc1OCC(=O)Nc1cc(NC(=O)COc2ccccc2OC)cc(C(=O)O)c1 | 4% | 1% | -1% | nt | -13% | 11%
O=C(/C(C=Nc1cccc(C(F)(F)F)c1)=C(/O)c1ccco1)C(F)(F)F | 0% | -2% | 1% | ? | 24µM* | ?
CCN1C(=O)/C(=C2/C=CC=CN2C)SC1=S | 2% | 1% | -1% | 9% | -7% | -3%
COCCn1c(C)cc(C(=O)CSc2ccc(NC(C)=O)cc2)c1C | 2µM* | ? | 3% | -42% | ? | ?
O=C(CCN1C(=O)/C(=C/c2ccc(Cl)cc2)SC1=S)Nc1ccc(C(=O)O)cc1 | 0% | -5% | -6% | nt | 11µM* | 0%
COc1ccc(N2C(=O)CCC(C(=O)N3CCN(c4ccccn4)CC3)C2c2ccc(F)cc2)cc1 (centres undefined) | -2% | -1% | -3% | -24% | 0% | -26%
CCCCCC(=O)Nc1cccc(C2=NOC3(C2)C[C@H](C(N)=O)N(C(=O)c2ccccc2C(=O)c2ccccc2)C3)c1 (some centres undefined) | -11% | -3% | -18% | nt | 0% | -7%
N/C(=N\OC(=O)/C=C/c1ccccc1)c1ccncc1 | 1.8µM* | 3.2µM* | -19% | 3% | 6µM* | ?
Cc1cccc(C(=O)Nc2c(-c3ccc(F)cc3)nc3ccccn23)c1 | nt | nt | nt | 0% | -7% | nt
SMILES | Rab9 promoter act | NPC1 prom act | uPA surface inh | SMN2 splice enh | FLuc modulator | ELG1 genotoxic
COC(=O)c1ccccc1NC(=O)c1cc(C2CC2)on1 | 23% | 19% | -30% | ? | -11% | ?
Clc1ccc(/C=N/Nc2nn[nH]n2)cc1 | -1% | -1% | -1% | 5% | ? | 5%
Cc1ccc(C(=O)Nc2cc3c(oc2=O)CCCC3=O)cc1 | ? | ? | -4% | 27% | 21µM* | ?
COc1ccccc1Nc1nc(C)cs1 | 7% | -2% | 5% | ? | 27µM* | -2%
NC1=Nc2cccc3cccc1c23 | -2% | 3% | 11% | 2% | -8% | -3%
CN1CCN(CCCOc2ccc(-c3ccccc3)cc2)CC1 | ? | 2.8µM* | 0% | nt | 19µM* | ?
NCC(O)CN1CCN(Cc2ccccc2)CC1 (centres undefined) | -3% | 2% | 2% | nt | 0% | -1%
CC(=O)c1cccc(Nc2nc(-c3ccccc3)cs2)c1 | 1.3µM* | 3.2µM* | 5% | 11µM* | 3.4µM* | ?
COc1ccccc1NC(=O)COc1cccc2c1CCNC2=O | -1% | -10% | -11% | nt | 1% | 15%
O=C(CCC(=O)c1ccccc1)NC1CCCN(Cc2ccccc2F)C1 (centres undefined) | -5% | -20% | -5% | nt | -1% | -1%
CCn1c(SCC(=O)NC(=O)Nc2ccc3c(c2)OCCO3)nnc1-c1cccs1 | 8% | 2% | -6% | -9% | 19µM* | 13%
Cc1ccsc1/C=N/NC(=O)Nc1ccccc1 | 1.6µM* | 3.2µM* | -5% | 16µM* | 2.7µM* | ?
Cc1cc(C)cc(NC(=O)c2cc(S(=O)(=O)N3CCC(C)CC3)cn2C)c1 | nt | nt | nt | nt | -3% | nt
O=C(CC1CCCC1)Nc1nc2ccccc2[nH]1 | 2.8µM* | 3.5µM* | -4% | 13µM* | 9.5µM* | 16µM*
Fc1cc(Br)ccc1NC(=S)Nc1ccccc1 | ? | ? | -2% | 18µM* | 19µM* | 9%
CCOC(=O)N1CCN(C(=O)c2cc(COc3ccc(F)cc3F)on2)CC1 | ? | 18% | 3% | nt | ? | ?
O=C(Cn1c(SCCOc2ccccc2Cl)nc2ccccc21)N1CCOCC1 | nt | nt | nt | nt | -1% | nt
O=C(Nc1nc(-c2ccc(F)cc2)cs1)C1CCCO1 (centres undefined) | 23% | 18% | 4% | 11% | 12µM* | 11%
O=C(Nc1nc(SCc2ccc(F)cc2)ns1)c1ccco1 | 20% | 13% | 8% | 18µM* | 21µM* | 13%
Cc1nnnn1/C(=C\c1ccccc1)C(=O)OCC(=O)NC(C)(C)C | 12% | -6% | -9% | -17% | 0% | 0%
N#Cc1ccc(NC(=O)C2Cc3ccccc3CN2S(=O)(=O)c2ccc(F)cc2)cc1 (centres undefined) | nt | nt | nt | -10% | -3% | nt
C=CCC(C)(O)CCc1ccccc1 (centres undefined) | nt | nt | nt | 13% | nt | nt
COc1cc(NC(=S)N2CCCC(CO)C2)cc(OC)c1 (centres undefined) | 13% | -2% | -5% | 11% | ? | 3%
Nc1c(N(Cc2ccco2)C(=O)COc2ccccc2F)c(=O)[nH]c(=O)n1Cc1ccccc1 | -4% | -6% | -16% | nt | -2% | 1%
O=C(NCc1ccccc1)Nc1cccn(Cc2c(F)cccc2Cl)c1=O | -9% | -11% | ? | -26% | 13µM* | -1%
Cn1/c(=N/N=C/c2ccc(Cl)c([N+](=O)[O-])c2)sc2ccccc21 | 13% | ? | 1% | 14% | ? | 0%
